# Compound activity: PubChem BioAssay, several laboratories
# PostGolgi yeast – growth inhibition of a yeast mutant, post-Golgi transport screen; post-Golgi transport phenotypic cell assay; inhibition, % at 10 µM; hit rate 0.9% among 98,000;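 note: yeast cells grown in 1536-well plates; yeast grown about 18 h at 30C before absorbance read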
# PostGolgi ctrl – inhibits growth of the yeast control strain | AID 738 | efflux-deficient yeast background strain, growth absorbance A615, 16 h | hit rate 5% among 98,000 | inhibition, % at 10 µM
# CYP2C9 inhib – inhibitors of human CYP2C9; P11712; CYP2C9 Supersomes, luciferin-H conversion, luminescence; inhibition, % at 5 µM; hit rate 20% among 96,000; AID 777;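 active = blocking of liver enzyme CYP2C9 beyond about 50% at 5 µM, limit read from the data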
# CYP2C9 act – increases human cytochrome P450 2C9 activity; P11712; recombinant CYP2C9, luciferin-H conversion, luminescence; hits give high values; factor 1 = untreated enzyme, 0 = blocked; activation factor at 5 µM; hit rate 1.4% among 96,000; AID 1024;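 active = activation factor of 2 or more for CYP2C9 at a 5 µM dose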;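 note: 0 = sulfaphenazole-blocked wells and 1 = vehicle-only wells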
# CYP2C19 act – increases human CYP2C19 enzyme activity | 96,000 tested, under 10 active | activation factor at 5 µM | P33261 | recombinant CYP2C19, luciferin-H EGE luminescence; hits give high values; 0 = fully inhibited enzyme, 1 = untreated enzyme;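 active = activation factor of at least 2 at 5 µM in the primary screen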;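 note: 0 = wells with 2.5 mM tranylcypromine and 1 = vehicle-only wells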
# Target sequence (P33261 whole entry, looked up): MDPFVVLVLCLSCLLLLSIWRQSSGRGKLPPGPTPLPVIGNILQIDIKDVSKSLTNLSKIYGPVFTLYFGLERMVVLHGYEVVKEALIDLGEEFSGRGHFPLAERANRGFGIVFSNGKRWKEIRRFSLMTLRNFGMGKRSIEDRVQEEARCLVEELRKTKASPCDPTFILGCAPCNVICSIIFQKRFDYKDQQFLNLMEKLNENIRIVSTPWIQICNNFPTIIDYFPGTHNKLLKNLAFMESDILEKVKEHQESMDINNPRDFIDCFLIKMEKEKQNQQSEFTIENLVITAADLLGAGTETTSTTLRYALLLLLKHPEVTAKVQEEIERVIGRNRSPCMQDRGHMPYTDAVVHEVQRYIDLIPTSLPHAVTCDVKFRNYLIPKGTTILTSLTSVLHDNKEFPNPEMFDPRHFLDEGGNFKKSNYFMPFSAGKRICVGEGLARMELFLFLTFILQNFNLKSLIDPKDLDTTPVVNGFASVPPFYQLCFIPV
# CYP2C19 inhib – human CYP2C19 inhibition. P33261. inhibition, % at 5 µM. CYP2C19 Supersomes, luciferin-H EGE luminescence, 30 min. hit rate 21% among 96,000;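 active = CYP2C19 inhibition above a set limit at 5 µM in the primary screen, cut at about 50% in these data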;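 note: plate controls were negative control wells for no effect and 2.5 mM tranylcypromine positive control for full effect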
# * hit, by the source's call; . = no result shown. The list is not random: actives were taken first. Their share in the collection is about 32%. Cut-off read from the data, not from the text of the source, unless noted: active = inhibition above about 30%; inactive = the rest.
SMILES,PostGolgi yeast,PostGolgi ctrl,CYP2C9 inhib,CYP2C9 act,CYP2C19 act,CYP2C19 inhib
Cc1ccc(S(=O)(=O)N[C@@H](CC(C)C)C(=O)NCc2ccco2)cc1,-8.2,-9.1,16.8,0.8,0.9,8.0
COc1ccc(N(CC(=O)NC(C)(C)C)S(=O)(=O)c2ccccc2)cc1OC,3.0,11.7,10.0,0.9,0.9,6.9
O=C(c1cccc(Cl)c1)N1CCN(c2ccccn2)CC1,-6.8,11.1,79.4*,0.2,0.1,89.8*
COc1ccc(C(=O)/C=C(\N)C(F)(F)F)c(O)c1,3.1,-4.3,16.2,0.8,0.4,59.5*
Cn1nc(C(F)(F)F)c(C#N)c1N1CCN(c2ccc(F)cc2)CC1,2.9,73.5*,82.1*,0.2,0.2,78.3*
CCC(C)c1ccc(OCCN2CCCC2)cc1 (configuration not stated),6.7,35.7*,6.7,0.9,1,-2.1
CCN1CCN(C(c2cc3cccc(C)c3[nH]c2=O)c2nnnn2Cc2ccccc2)CC1 (configuration not stated),4.0,-4.4,-0.5,1,1.1,-14.3
COc1ccc(NC(=O)CSc2nnc(-c3ccccn3)n2Cc2ccco2)cc1OC,13.9,29.9,34.9,0.7,0.8,15.0
COC(=O)CN(C#N)c1nc(SC)nc(N(C)C)n1,-2.4,11.0,-91.8,1.9,0.4,55.5*
CCC(C)N(C(=O)COC(=O)Cc1n[nH]c(=O)c2ccccc12)C1CCS(=O)(=O)C1 (configuration not stated),0.8,9.0,7.1,0.9,1,-3.4
Cc1cc(C)c(C)c(/C=C(/C#N)C(N)=S)c1C,6.6,7.8,64.6*,0.4,0.8,24.5
N#Cc1ccc(CSc2nnc(-c3ccncc3)n2CCc2ccccc2)cc1,1.8,3.5,54.1*,0.5,0.4,61.1*
Cc1cc(Oc2ccccc2)nc(SCC(=O)Nc2ccc(Cl)cc2Cl)n1,-7.7,28.8,93.3*,0.1,0,99.2*
COc1ccc(N2CCN(S(=O)(=O)c3cccs3)CC2)cc1,0.7,-8.1,35.6,0.6,0.2,77.4*
N#Cc1c(-c2ccccc2)c(-c2ccccc2)nn(CC(=O)NNC(=O)Nc2ccc(Cl)c(Cl)c2)c1=O,-16.4,-1.3,61.6*,0.4,0.8,23.7
CCOc1ccc(NC(=O)CSCc2cnn(-c3ccccc3)c2-n2cccc2)cc1,-4.1,10.2,93.8*,0.1,0,97.7*
COc1cccc(NC(=O)c2nnn(Cc3ccc(Br)cc3F)c2N)c1,3.9,-4.3,10.9,0.9,1.2,-21.6
O=C(c1ccc2c(c1)OCO2)N(CC1CCCO1)C1(C(=O)NC2CCCC2)CCCCC1 (configuration not stated),-2.7,-6.0,54.7*,0.5,0.5,50.6*
O=C(OCc1nnc(-c2ccccc2)o1)C1=COCCO1,0.0,-0.9,-0.7,1,0.5,50.7*
Cc1ccc(-n2c(SCC(N)=O)nnc2-c2ccc(S(=O)(=O)N3CCCCC3)cc2)c(C)c1,4.4,10.2,82.0*,0.2,0.9,8.4
Cc1cc(O)c(C(C)C)cc1NC(=O)Cn1nc(C)c2ccccc2c1=O,3.3,5.9,69.3*,0.3,0.7,30.3
CN(C)C(=S)c1ccc2ccccc2n1,2.7,3.8,-81.8,1.8,1.1,-10.8
NC(=O)C1CCN(C(=O)N2c3ccccc3Sc3ccccc32)CC1,3.8,2.1,1.8,1,0.8,22.5
CC(C)(C)c1cc(CCC(=O)N2CCNCC2)c(C(C)(C)C)cc1O,-2.5,1.3,74.4*,0.3,0.9,5.9
CC(C)c1[nH]c(=O)c(C#N)c2c1COC(C)(C)C2,4.4,7.3,-5.8,1.1,0.8,16.7
SMILES,PostGolgi yeast,PostGolgi ctrl,CYP2C9 inhib,CYP2C9 act,CYP2C19 act,CYP2C19 inhib
COCCn1c(SCC(=O)Nc2cccc(C)c2)nnc1C(C)C,0.5,-1.3,-10.0,1.1,0.3,68.1*
S=C(NCc1ccco1)Nc1ccc(Cl)c(Cl)c1,4.5,40.9*,36.4,0.6,0.5,53.1*
CCCCN(CC)Cc1ccc(CNC(=O)Nc2ccc(OCC)cc2)o1,5.2,2.1,12.3,0.9,1,4.2
O=C(COc1ccccc1)N1CCN(S(=O)(=O)c2ccc(Cl)cc2)CC1,-10.8,4.8,20.8,0.8,1.1,-5.7
Cc1ccc(C(CC(=O)N2CCCC2)c2ccccc2)c(O)c1C (configuration not stated),-5.9,7.2,96.1*,0,0,96.4*
COc1ccc(CCNC(=O)C2CCC(CNc3c(N4CCCC4)c(=O)c3=O)CC2)cc1OC (configuration not stated),-2.3,4.4,-3.7,1,1,-4.5
O=C(c1csc2c1CCCC2)N1CCCCC1,9.3,0.9,-37.8,1.4,0.5,52.4*
Cc1ccccc1Nc1nc(N)nc(COC(=O)CCS(=O)(=O)c2ccccc2)n1,-6.6,-2.9,20.8,0.8,0.9,13.0
O=C(OCc1cc2ccccc2[nH]c1=O)C1CCCCC1,30.4*,13.3,95.7*,0,0.1,88.7*
COc1ccccc1-n1c(SCC(=O)O)nnc1-c1ccc(S(=O)(=O)N2CCCCC2)cc1,-5.7,-0.1,48.1,0.5,0.8,19.3
CC(C)Cc1nc2n[nH]c(N)c2c2c1CCC2,1.8,17.2,-13.8,1.1,1.1,-14.9
O=C(NCc1ccco1)C(c1cccnc1)N(C(=O)Cn1nnc2ccccc21)c1ccc(F)cc1 (configuration not stated),-6.1,0.8,2.4,1,0.9,11.8
CCSc1nnc(NC(=O)Cc2ccc(OC)c(S(=O)(=O)N3CCOCC3)c2)s1,-3.2,-0.6,30.5,0.7,1,-4.4
CCOC(=O)C(C)n1cnc2c(oc3ccccc32)c1=O (configuration not stated),4.8,-2.6,17.7,0.8,0.9,7.7
CCOc1cc(NC(=S)Nc2ccccc2)c(OCC)cc1NC(=O)c1ccc(OC)cc1,-6.8,-1.3,68.9*,0.3,0.5,48.4
COc1ccc(C2CC(=O)c3cnc(Nc4cc(C)cc(C)c4)nc3C2)cc1 (configuration not stated),0.6,28.3,22.6,0.8,0.8,18.2
CCCCn1c(SCC(=O)OCC)nnc1-c1ccoc1C,0.5,3.2,55.2*,0.4,0.9,10.8
CC1CCN(C(=O)CN(C2CCCCC2)S(C)(=O)=O)CC1,0.6,-6.8,-8.2,1.1,0.9,7.2
COc1cccc(N2C(N)=NC(N)=NC2(C)C)c1,6.6,3.6,12.1,0.9,0.9,7.4
COc1ccc(N2CCN(c3oc(COc4ccccc4Cl)nc3C#N)CC2)cc1,-8.3,7.5,56.5*,0.4,0.6,38.5
COc1ccccc1NC(=O)c1nnn(Cc2ccccc2)c1NC(C)=O,2.0,-3.6,18.0,0.8,0.8,17.6
